Activity calls are given as the source filed them. The rule behind the calls is not given here.
Experiments:
[1] = system: Botulinum neurotoxin type F light chain protease (Clostridium botulinum); experiment: Clostridium botulinum type F light chain protease inhibitors, microsphere substrate cleavage, validation (AID 588459); conditions: multiplex microsphere protease substrate cleavage assay, flow cytometry; at 10 µM; stronger effect = higher value
[2] = biological target: Botulinum neurotoxin type A (Clostridium botulinum) (UniProt P0DPI0); experiment: BoNT/A light chain protease inhibitors, biochemical, multiplex microsphere flow cytometry, validation set (AID 588460); conditions: at 10 µM, stronger effect = higher value
[3] = biological target: Lethal factor (Bacillus anthracis) (UniProt P15917); experiment: Bacillus anthracis lethal factor inhibition, microsphere flow cytometry protease assay, validation at 10 µM (AID 588461); conditions: multiplex microsphere protease cleavage assay, stronger effect = higher value

Measured: inhibition

COC(=O)c1ccc(NC(=O)C23CCC(C)(C(=O)O2)C3(C)C)cc1 (centres undefined)
inactive: [1] 0.4% | [2] -1.5% | [3] 2.4%

OCCC1CN(Cc2nc(-c3ccccc3)cs2)CCN1Cc1ccc(F)cc1 (centres undefined)
inactive: [1] 3.5% | [2] 0.9% | [3] 8.5%

CCOC(=O)/C=C1\NC(C)(C)Cc2cc(OC)c(OC)cc21
inactive: [1] 0.2% | [2] -0.4% | [3] -2.8%

COc1cc(C2C(C(=O)c3ccc(C)o3)=C(O)C(=O)N2Cc2cccnc2)ccc1O (centres undefined)
inactive: [1] 1.8% | [2] -0.4% | [3] -0.1%

CN(C(=O)C(Cl)Cl)c1ccc(OC(=O)c2ccco2)cc1
inactive: [1] 1.7% | [2] 0.7% | [3] -0.8%

O=C(Nc1ccc(N2CCOCC2)cc1)c1ccc(-c2ccccc2[N+](=O)[O-])o1
inactive: [1] -2.6% | [2] -0.9% | [3] -10.4%

COc1ccc2c(c1)[N+](C)(C)C(C)(C)C=C2C
inactive: [1] -0.4% | [2] 0.1% | [3] 1.6%

Clc1ccc(OCCCN2CCCCC2)c(Br)c1
inactive: [1] 1.8% | [2] 0.2% | [3] -3.7%

CC12CCC(C(=O)NCc3ccccn3)(OC1=O)C2(C)C (centres undefined)
inactive: [1] -1.4% | [2] -1.3% | [3] 3%

CC[N+]1(C)CC2CCC(C)(C1)C2(C)C (centres undefined)
inactive: [1] 1.1% | [2] -0.5% | [3] 11.8%

CCCC(=O)O[C@]1(C(=O)COC(C)=O)CC[C@H]2[C@@H]3C[C@H](F)C4=CC(=O)C=C[C@]4(C)[C@@]3(F)[C@@H](O)C[C@@]21C
inactive: [1] -1.4% | [2] 0.4% | [3] -0.6%

Cc1ccc2[nH]c(=O)c(Cc3ccccc3)c(O)c2c1
inactive: [1] 0.6% | [2] -0.4% | [3] 2.6%

O=C(CN1C(=O)c2ccccc2C1=O)Nc1cccc([N+](=O)[O-])c1
inactive: [1] -5.7% | [2] -0.9% | [3] -2%

COc1cccc2c(=O)c(C/C=C(/C)Cl)c(C)[nH]c12
inactive: [1] 1.2% | [2] -1.6% | [3] 3.4%

Cn1cc(CN2CCC(C(=O)N3CCCCC3)CC2)c(-c2ccccc2F)n1
inactive: [1] 4% | [2] 0.2% | [3] 4.5%

CS(=O)(=O)Oc1ccc2c(c1)O/C(=C\C=C\c1ccccc1)C2=O
inactive: [1] 26.9% | [2] 28.3% | [3] 25%

Cc1c(CCOC(=O)CC23CC4CC(CC(C)(C4)C2)C3)sc[n+]1Cc1ccc([N+](=O)[O-])cc1
inactive: [1] -3.1% | [2] 1.6% | [3] -4.8%

CC(=O)[C@@]1(O)CC[C@H]2[C@@H]3CCC4=CC(=O)CC[C@]4(C)[C@H]3CC[C@@]21C
inactive: [1] 11.2% | [2] 0.4% | [3] -5.7%

CCCCCCC(=O)N(O)C1CC(=O)N(Cc2ccccc2)C1=O (centres undefined)
inactive: [1] 0.4% | [2] -0.7% | [3] 3.7%

NS(=O)(=O)c1cc2c(cc1Cl)NC(C(Cl)Cl)NS2(=O)=O (centres undefined)
inactive: [1] -0.3% | [2] 0.1% | [3] -3%

CC(=O)Oc1ccc2occ(/C=N/c3cc(=O)[nH]c(=S)[nH]3)c(=O)c2c1
inactive: [1] 2% | [2] 0.7% | [3] -4.2%

Cn1c(=O)[nH]c2nnc(-c3ccc(Cl)c(Cl)c3)nc2c1=O
inactive: [1] -0.1% | [2] 0.4% | [3] -4.1%

CCOC(=O)N1CCN(Cc2nc(Cc3cccc(F)c3)no2)CC1
inactive: [1] 1.3% | [2] 0% | [3] 3.3%

O=C(c1cc2cc(Br)ccc2o1)N1CCCC1
inactive: [1] -9.1% | [2] -4.2% | [3] -3.2%

O[C@@H](CNC[C@H](O)c1ccccc1)c1ccccc1
inactive: [1] 3.9% | [2] 1.5% | [3] 4.2%

O=C1[C@@H]2CSCN2C(=O)CN1Cc1ccc(F)cc1
inactive: [1] 1.2% | [2] 0.7% | [3] 3.4%

O=C(/C=C/c1ccccc1)NC(=O)c1ccccc1O
inactive: [1] -4.2% | [2] -1.7% | [3] -5.7%

CN(C)[C@@H]1C(=O)C(C(N)=O)=C(O)[C@@]2(O)C(=O)C3=C(O)c4c(O)ccc(Cl)c4[C@@H](O)[C@H]3C[C@@H]12
inactive: [1] -5.8% | [2] -0.3% | [3] -4.5%

COC1CCN(Cc2cn(Cc3ccccc3)nc2-c2cc3ccccc3o2)CC1
inactive: [1] 2% | [2] -0.8% | [3] -3.3%

c1ccc(-c2ccc(C(c3ccccc3)n3ccnc3)cc2)cc1 (centres undefined)
inactive: [1] -0.7% | [2] -1.3% | [3] -1.4%

CCOC(=O)c1cccc(P(C)(C)=O)c1
inactive: [1] -1.1% | [2] -0.5% | [3] -5%

COc1cc(C)nc(-n2nc(C)cc2OC)n1
inactive: [1] 0.2% | [2] -1.5% | [3] -4.9%

COCCCNc1nc2c([nH]1)c(=O)[nH]c(=O)n2C
inactive: [1] 2.6% | [2] 1.1% | [3] 1.3%

O=C1Cc2ccccc2C(c2ccccc2)N1 (centres undefined)
inactive: [1] -0.1% | [2] -0.3% | [3] -3.1%

Cc1ccc(CN2CCN(CCCc3ccccc3)CC2CCO)cc1 (centres undefined)
inactive: [1] 0.2% | [2] -0.2% | [3] -3.4%

Cc1ccc2[nH]c3c(=O)n(CCc4cnc[nH]4)cnc3c2c1
inactive: [1] -6.6% | [2] -0.7% | [3] -10.5%

CN(C)CCOC(C)(c1ccccc1)c1ccccn1 (centres undefined)
inactive: [1] 1.4% | [2] 0.5% | [3] -3.8%

COc1ccc(C(=O)/C=C2/c3ccccc3CC(C)(C)N2C)cc1
inactive: [1] -2.7% | [2] -1.8% | [3] -1.2%

Cn1nc(-c2ccc(Cl)cc2)nc2c(=O)n(C)c(=O)nc1-2
inactive: [1] -0.5% | [2] 2% | [3] 3.7%

CCN1C(=O)C(CC(=O)Nc2ccc(F)cc2)N(Cc2ccco2)C1=S (centres undefined)
inactive: [1] -2.9% | [2] -2.8% | [3] -7.4%

CC(C)Oc1ccc(C2CC(=O)N(c3ccc(C(=O)O)cc3)C2=O)cc1 (centres undefined)
inactive: [1] 2.1% | [2] -0.7% | [3] -6.7%

CC(C)(C)C(=O)Nc1cccc(OC(F)(F)C(F)Cl)c1 (centres undefined)
inactive: [1] 3.3% | [2] 0% | [3] -6%

CC(C)=CCC/C(C)=C/CC/C(C)=C/CC/C(C)=C/CC1=C(C)C(=O)c2ccccc2C1=O
inactive: [1] -4.8% | [2] -0.7% | [3] -3%

CC/C(=C(\c1ccc(O)cc1)c1ccc(OCCN(C)C)cc1)c1ccccc1
inactive: [1] 2.7% | [2] -0.2% | [3] -2.3%

CS(=O)(=O)c1cccc(C(=O)Oc2ccccc2)c1
inactive: [1] -2% | [2] 0.1% | [3] 4.6%

C#CCN(C)CCCOc1ccc(Cl)cc1Cl
inactive: [1] 1.1% | [2] -1.4% | [3] -10.6%

CNS(=O)(=O)c1ccc(C)cc1
inactive: [1] -3.1% | [2] -0.5% | [3] -3.3%

COC(=O)CCC(=O)CN
inactive: [1] 0.5% | [2] 0.6% | [3] 0.6%

O=C(CCCN1CCC(O)(c2ccc(Cl)cc2)CC1)c1ccc(F)cc1
inactive: [1] -3.5% | [2] 1.1% | [3] 3.7%

CC(C)c1cc(=O)oc2c3c4c(cc12)CCCN4CCC3
inactive: [1] 4.4% | [2] 2% | [3] -13.8%

O=C1N=c2ccccc2=C1c1[nH]c(=S)[nH]c1O
inactive: [1] 3.3% | [2] -0.7% | [3] 7%

COc1ccc(CCNC(=O)C(=O)Nc2ccc3c(c2)OCO3)cc1OC
inactive: [1] 1.8% | [2] -0.8% | [3] -0.3%

Brc1c(NC2=NCCN2)ccc2nccnc12
inactive: [1] -5.6% | [2] -0.8% | [3] -2.9%

NS(=O)(=O)c1cc2c(cc1Cl)NC(C1C[C@H]3C=C[C@@H]1C3)NS2(=O)=O (some centres undefined)
inactive: [1] 1.4% | [2] 1% | [3] -3.2%

COc1ccc(C(=O)Nc2ccccc2C(=O)NCCCn2ccnc2)cc1
inactive: [1] -3.6% | [2] -1.8% | [3] -3.7%

N#C/C(C(N)=O)=c1/ccc2c(c1)N1C3=C(CCCC3)CC3CCCCC31N=2 (centres undefined)
inactive: [1] -0.8% | [2] 2.4% | [3] -2.3%

c1ccc(-c2ccccn2)nc1
inactive: [1] -0.7% | [2] 0.3% | [3] 6.3%

O=C(N/N=C\c1cc([N+](=O)[O-])ccc1N1CCOCC1)c1ccccn1
inactive: [1] -0.1% | [2] -1.3% | [3] 2.6%

CCOC(=O)N1CCc2[nH]c3ccc(C)cc3c2C1
inactive: [1] -1.2% | [2] -1.6% | [3] 1.9%

C1CCC(C(CC2CCCCN2)C2CCCCC2)CC1 (centres undefined)
inactive: [1] -7.7% | [2] 0.4% | [3] -14.1%

CC(C)(C)n1c(=O)[nH]c2c(c1=O)CCC2
inactive: [1] 1.8% | [2] -0.4% | [3] -3.9%

CC1(C)S[C@@H]2[C@H](NC(=O)Cc3ccccc3)C(=O)N2[C@H]1C(=O)O
inactive: [1] 4.2% | [2] 1.7% | [3] -0.8%

CCN(CC)C(=S)SSC(=S)N(CC)CC
inactive: [1] -3.2% | [2] -3.2% | [3] -10.6%
